Bioassay records: PubChem BioAssay, National Center for Advancing Translational Sciences (NCATS)
Most compounds without a hit are left out; they make up all but 7.3% or so of the library.
HCV inhibitor – qHTS Assay for Inhibitors of Hepatitis C Virus (HCV); AID 651820, 2012; Huh7.5.1 HCVcc-Cre infection, luciferase reporter, 44 h; 340,000 compounds, 3.4% hits; Potency, µM (titrated, usually from 41.8 µM), for inactives: top-dose activity change, negative = inhibition, hits mostly inhibitors; note: potency is the fitted concentration of half-maximal effect
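Cells seeded at 1,000/well and cultured 4 h, then compounds added followed by HCVcc-Cre virus (~0.5 moi). After 44 h further culture, luciferase substrate was added, plates held 15 min at room temperature, and luminescence read for 15 sec.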
HCMV inh – qHTS Assay for inhibitors of the human cytomegalovirus (HCMV). AID 1259415, 2018. activity change, negative = inhibition, % at 57.5 µM. HFF cells, HCMV-luciferase reporter, 72 h; stronger effect = lower value. 410,000 compounds, 4.5% hits; in the data active = activity change below about -60%; inconclusive = no clear call, values can overlap the other calls; inactive = above about -39%
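Inhibition of viral replication was scored as loss of reporter luminescence in HFFs infected with HCMV-luciferase (MOI 1 PFU/cell) for 72 h; compounds tested at 2 doses, normalized to buffer and Salinomycin controls.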
AmpC inh no detg – qHTS Inhibitors of AmpC Beta-Lactamase (assay without detergent) | P00811 | AmpC nitrocefin hydrolysis, absorbance 480 nm, 0.0001% Triton | Potency, µM (doses to about 57.1 µM), without a hit: at the top dose activity change, negative = inhibition, usual class: inhibitors | 330,000 compounds, 0.52% hits;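 note: potency is the fitted concentration of half-maximal effect; plate controls were no compound for no effect and no enzyme for full effect; nearly all actives have a fitted effect of over 20% in size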
Target sequence (P00811 whole entry, looked up): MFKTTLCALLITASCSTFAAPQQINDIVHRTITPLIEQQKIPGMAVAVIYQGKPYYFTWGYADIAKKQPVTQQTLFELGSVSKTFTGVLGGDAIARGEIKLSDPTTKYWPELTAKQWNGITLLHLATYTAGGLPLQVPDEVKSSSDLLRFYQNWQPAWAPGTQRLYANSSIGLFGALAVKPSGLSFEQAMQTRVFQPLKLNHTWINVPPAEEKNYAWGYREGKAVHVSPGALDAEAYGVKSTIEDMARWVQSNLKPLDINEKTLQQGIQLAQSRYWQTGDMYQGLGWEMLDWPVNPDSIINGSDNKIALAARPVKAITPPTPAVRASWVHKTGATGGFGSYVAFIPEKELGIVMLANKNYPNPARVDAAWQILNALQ
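20 mM phosphate pH 7.0 + 0.01% (detergent screen) or 0.0001% Triton X-100; 5.3 nM AmpC reagent; cpd preinc 15 min RT; nitrocefin (800 uM stock) to start; A480 q20 s × 4 min; Activity was normalised to no-enzyme and no-compound control wells.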
FMDV inh – High Throughput Screening for Foot and Mouth Disease Virus Antivirals; FMDV antiviral cell-based qHTS; Potency, µM (titrated, usually from 57.9 µM), inactives show at the top dose activity change, negative = inhibition, actives largely listed as inhibitors; 410,000 compounds, 1.2% hits; AID 1159524, 2015; calls by dose curve; tested in HEK293T cells; note: read-out not given here; potency is the fitted concentration of half-maximal effect; nearly all actives have a fitted effect of over 45% in size
AmpC inh detg – qHTS Inhibitors of AmpC Beta-Lactamase (assay with detergent) | P00811 | AmpC hydrolysis of nitrocefin, absorbance 480 nm, 0.01% Triton | Potency, µM (doses to about 114 µM), inactives show at the highest dose activity change, negative = inhibition, actives largely listed as inhibitors | 370,000 compounds, 0.041% hits;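 note: potency is the fitted concentration of half-maximal effect; 0% = no-compound wells and -100% = no-enzyme wells; nearly all actives have a fitted effect of over 25% in size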
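20 mM phosphate pH 7.0 + 0.01% (detergent screen) or 0.0001% Triton X-100; 5.3 nM AmpC reagent; cpd preinc 15 min RT; nitrocefin (800 uM stock) to start; A480 q20 s × 4 min; Activity was normalised to no-enzyme and no-compound control wells.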
* marks the source's active call; other numbers are inactive results; u = inconclusive; x = no result shown; + = active, no number; ! = a repeat was not active. Unless noted, calls come from the whole dose curve; as a rule, active = well fitted curve in the direction sought with a large enough effect; inconclusive = small, poorly fitted or top-dose-only effect, or another doubt; inactive = no such curve, though single readings can be large; an effect the other way counts as inactive or inconclusive. Unless noted, % is set by controls: 0 for no effect and ±100 for the full control effect.

SMILES	HCV inhibitor	HCMV inh	AmpC inh no detg	FMDV inh	AmpC inh detg
O=C1CCCC2=C1C(c1ccc(OS(=O)(=O)c3ccc(Cl)cc3)cc1)C1=C(CCCC1=O)O2	12.6µM*	-37.7	-3.6%	-22.1%	-0.4%
CCOC(=O)C(=N/O)/C(C)=N/NC(=O)C(=O)Nc1ccc(Cl)cc1	11.2µM*	-37.3	-18.5%	u	-9.0%
Cc1ccc(NC(=O)Cn2cnc3sc(C(=O)NCCN(C)C)c(C)c3c2=O)cc1Cl	10µM*	x	37.1%	x	-0.4%
CCOc1ccccc1N=Nc1c(C)[nH]n(C(N)=S)c1=O	10µM*	-85.2*	-18.8%	-22.3%	-5.8%
O=C(N/N=C/c1cc(Br)ccc1O)c1ccncc1	u	0.0	-12.4%	17.9%	0.0%
COc1ccccc1C(O)(c1ccccc1)c1ccccc1OC	-23.3%	11.7	x	-1.0%	x
COc1cc2c(-c3ccc4[nH]ccc4c3)c(-c3ccc(C#N)cc3)oc(=O)c2cc1OC	11.2µM*	-25.1	3.7%	-10.0%	-5.2%
CCCCn1c(N)c(N(CCOC)C(=O)CN2C(=O)NC3(CC(C)CC(C)(C)C3)C2=O)c(=O)[nH]c1=O (stereo unspecified)	6.3%	17.9	x	-9.4%	x
Nc1cc(C(F)(F)F)cc([N+](=O)[O-])c1N	u	43.9	u	-11.8%	0.9%
O=C(CSc1nnc(COc2ccc(Cl)cc2)o1)N1CCCC1	-18.8%	16.8	-5.3%	3.6%	-0.7%
NS(=O)(=O)c1ccc(NC(=O)c2ccc(-c3ccccc3)cc2)cc1	10.0%	u	-54.6%	-2.2%	-7.3%
Cc1ccc(C)c(N2CCN(C(=O)C34CC5CC(C3)CC(n3nnc(C)n3)(C5)C4)CC2)c1	17.8µM*	-38.0	98.2%	u	-2.9%
Cc1ccccc1CN1[C@@H](C)[C@H](c2ccccc2)Oc2cccc(NCC(C)C)c2S1(=O)=O	x	-32.9	x	x	x
CN(Cc1ccc(-n2cccn2)cc1)C(=O)c1cnn2c1NC(c1ccco1)CC2C(F)(F)F (stereo unspecified)	11.2µM*	27.6	68.1%	25.1µM*	3.7%
COc1ccc(NS(=O)(=O)c2ccc3c(c2)n(C)c(=O)c(=O)n3C)cc1Cl	x	-5.8	x	41.3%	2.6%
O=C1NC[C@H](CCCCN2CCN(CC3CCCCC3)C(=O)C2=O)N(CCC2CCCCC2)C1=O	x	11.4	x	-11.6%	x
CN(C(=O)c1cccc(NC(=O)Cc2ccc(NC(=O)C3CCCN(S(=O)(=O)c4cccc([N+](=O)[O-])c4)C3)cc2)c1)C1CCCC1 (stereo unspecified)	u	-20.7	x	-25.5%	x
Cc1ccc(C)c(C(=O)NCCN(C)C)c1	0.8%	59.6	-22.3%	7.5%	-0.2%
COc1ccc(-c2noc(N3CCC(C(=O)N(C)c4ccccc4C)CC3)n2)cc1	11.2µM*	u	143.2%	6.2%	u
Nc1nonc1-n1nnc(C(=O)N/N=C/c2ccncc2)c1-c1cccs1	12.3%	+	-10.3%	26.1%	-2.9%
COc1ccc([C@@]23Oc4cc(OC)cc(OC)c4[C@]2(O)[C@H](O)[C@H](C(=O)N(C)C)[C@H]3c2ccccc2)cc1	x	-98.1*	x	u	x
O=C(CN1CCN(S(=O)(=O)c2ccc(Br)cc2)CC1)N/N=C/c1ccc(Cl)c([N+](=O)[O-])c1	11.2µM*	-24.8	0.2%	-15.4%	-10.0%
COc1ccccc1/C=C/C1(C(=O)NC2CCCC2)CC(=O)N1c1ccc(F)cc1 (stereo unspecified)	u	-82.9*	44.2%	u	-1.1%
CCc1ccc(NC(=O)C2CCCN(S(=O)(=O)c3ccc(F)cc3)C2)cc1 (stereo unspecified)	x	7.5	x	u	14.8%
COc1ccc(C2=NCC(=S)Nc3ccc(Cl)cc32)cc1OC	-5.3%	115.8	x	-8.3%	x
SMILES	HCV inhibitor	HCMV inh	AmpC inh no detg	FMDV inh	AmpC inh detg
CC(C)Cc1ccc(C(C)C(=O)Nc2ccc(O)cc2)cc1 (stereo unspecified)	-10.3%	-65.8*	-37.8%	0.0%	-2.7%
O=C(N/N=C\c1cc(Br)ccc1O)c1ccc(S(=O)(=O)N2CCCCC2)cc1	3.55µM*	-100.0*	-13.3%	-1.6%	u
Cc1ccc(Cn2c(SCC(=O)N3CC(=O)Nc4ccccc43)nc3ccccc3c2=O)cc1	10µM*	-76.3*	-18.3%	-18.2%	-11.3%
COc1cccc(N2CCN(C(=O)C3CCCN(S(=O)(=O)c4ccc5c(c4)oc(=O)n5C)C3)CC2)c1 (stereo unspecified)	12.6µM*	-79.0*!	30.7%	u	-5.6%
CC(C)CNc1ccc2c(n1)C(=O)N([C@H](C)C(=O)N[C@H](CO)c1ccccc1)C2	x	26.1	x	x	x
COc1ccc(C2=[N+](C)CCn3cccc32)c(OC)c1	-6.1%	-96.3*	-19.1%	u	-8.7%
CCc1ncn(CCc2ccccc2OC)c1C(C)C	x	-17.8	x	-16.2%	x
Cc1nc(NC(=O)c2ccccc2)sc1-c1csc(Nc2cccc(Cl)c2)n1	x	x	14.1µM*	x	-11.7%
Cc1cccc(N2CCN(C(=O)CS(=O)(=O)Cc3nc(-c4ccccc4F)oc3C)CC2C)c1 (stereo unspecified)	12.6µM*	-31.0	222.0%	35.5µM*	u
COc1ccc(CCN(Cc2cc3ccc(C)cc3[nH]c2=O)C(C)=O)cc1OC	-6.4%	0.9	3.2%	-23.7%	0.1%
CCc1ccccc1NC(=O)CSc1ncc2c(n1)-c1ccccc1N(C)S2(=O)=O	x	6.9	x	-15.2%	-1.9%
CC(C)N1C(=O)c2ccccc2N(Cc2ccccc2)S1(=O)=O	-15.5%	-61.6*	-35.3%	-21.2%	-3.9%
CCCCNC(=O)c1cnc2n(c1=O)CCS2	2.9%	-2.3	-13.8%	25.2%	u
Cn1c2ccccc2c2cnn(CC(=O)NCCCN3CCN(c4ccccc4F)CC3)c(=O)c21	10µM*	-14.8	80.8%	-7.9%	0.1%
CCn1cc(/C=C/C(=O)Nc2ccc(C)cc2Br)cn1	u	-35.1	-11.4%	9.0%	1.4%
COc1ccc(CCNC(=O)CN2CCN(c3cccc(Cl)c3)CC2)cc1OC	10µM*	10.8	112.4%	-26.9%	-17.7%
O=C1c2ccccc2-c2nnc(-c3ccc(F)cc3)cc21	-9.6%	0.4	-23.3%	-21.5%	1.4%
Cc1ccc(S(=O)(=O)N(C)C)cc1NC(=O)c1cc(-c2ccco2)nc2ccccc12	u	x	-29.7%	-17.1%	4.0%
COc1ccc(/C=N/NC(=O)c2ccc(-c3ccccc3)cc2)cc1O	u	-60.2*	35.5µM*	u	-8.4%
Brc1cccc(-c2cnn3c(-c4ccccc4)cc(-c4ccccc4)nc23)c1	x	3.8	x	3.9%	11.5%
CCN(CC)S(=O)(=O)c1cccc(-c2nnc(SCC(=O)c3cc(C)n(C4CC4)c3C)o2)c1	-11.8%	-34.0	-23.3%	-12.0%	-10.4%
